This is an account of results in PubChem BioAssay (NCI).

Each structure is given as a SMILES string. About 83,000 compounds went through this panel and 20% of them were active in at least one assay; those are over-represented in the sample as a whole.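 Note: values are percent growth. 100 is the growth of untreated cells, values between 100 and 0 indicate rising inhibition; between -100 and 0 indicates cell death.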 Activity calls are given as the source filed them. The calls were made as follows: active = growth percent below 10; inactive = the rest.

In this assay the test system is SW-620 colon. Description: NCI-60 one-dose screen, 48 h (100 = growth as untreated, 0 = no growth, -100 = all killed). Particulars: 10 µM unless noted.
For the compound `COc1ccc(C2CC(c3cccc(OCCCCOc4cccc(C5=NN(C(C)=O)C(c6ccc(OC)cc6)C5)c4)c3)=NN2C(C)=O)cc1` (centres undefined), the growth was 87.1% (inactive).

For the compound `O=C(CSc1nc2ccccc2c(=O)n1-c1ccccc1)Nc1ccc(S(=O)(=O)Nc2nccs2)cc1`, the growth is 67.9% (inactive).

With `COC(=O)c1ccc(NC2=C(Cl)C(=O)C(C)=C(C)C2=O)cc1`, the growth is 35.5% (inactive).

`O=S(=O)(Oc1ccc(-c2cn3ccoc3n2)cc1)c1cccc(C(F)(F)F)c1`: the growth is 103% (inactive).

Take `O=C(Nc1ccc(N2CCOCC2)cc1)Nc1ccc2c(ccn2C(=O)c2cccc(F)c2)c1`: the growth is 74.5% (inactive).

For `CCc1cc(OC(=O)N2CCN(CCC(C)(COC(C)(C)C)COC(C)(C)C)CC2)ccc1Nc1cc(-c2ccc(-n3cccn3)cc2)[nH]n1`, the growth is 94.8% (inactive).

Turning to `COC(=O)CNC(=O)c1cccc(-c2cc(=O)c3c(OC)c(OC)c(OC)cc3o2)c1`, the growth was 100% (inactive).

For the compound `Cc1csc(/N=C(N)/N=C(\N)c2cccs2)n1`, the growth is 106% (inactive).

Turning to `C#Cc1nc(C(=O)NCCCCCCC(=O)NO)cs1`, the growth was 0.565% (active).

As to `COC(=O)c1ccc(NC2=C(Cl)C(=O)c3nc(C)ccc3C2=O)cc1`, the growth is 18.3% (inactive).

On to `O=C(Nc1ccc(N=Cc2c(O)[nH]c3ccccc23)cc1)Nc1ccc(S(=O)(=O)Nc2ncccn2)cc1`, for which the growth was 103% (inactive).

In the case of `CSc1ccc(/C(=N/N=C(N)N)c2ccc(Cl)cc2)cc1`, the growth is 2.54% (active).

`O=c1[nH][nH]c(-c2ccc(F)cc2)c1-c1nc2ccccc2s1`: the growth is 105% (inactive).

For the compound `Clc1cccc(/C=N/Nc2nc(N/N=C/c3cccc(Cl)c3)nc(N3CCOCC3)n2)c1`, the growth is 18.1% (inactive).
